SMARCA2 activ: increases SMARCA2 function in MMTV reporter cells. MG213 cells, MMTV-luciferase reporter, dexamethasone, overnight. activation, % at 9.1 µM. 370,000 compounds, 1% hits. AID 652017; in the data active = activation above about 7.8%;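 also: 0% = vehicle wells and 100% = reference activator wells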
hgDAF12 agonist: agonists of H. glycines DAF-12 nuclear receptor; HEK293 GAL4-hgDAF12 UAS-luciferase reporter, agonist luminescence; normalized to butyrate control; activation, % at 6.8 µM; 370,000 compounds, 1.8% hits; AID 687014;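 active = activation above a cutoff set at the mean of all screened compounds plus 3 SD, cut at about 10% in these data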;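 also: 0% = DMSO wells and 100% = sodium butyrate wells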
DAX1 inh-1: NR0B1 (DAX1) inhibition; P51843; HEK293 Gal4-DAX1 luciferase reporter, luminescence; inhibition, % at 6.75 µM; 340,000 compounds, 0.99% hits;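 active = inhibition above the mean over all tested compounds plus 3 SD, cut at about 4.2% in these data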;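 also: 0% = DAX1-transfected cells with DMSO and 100% = empty-vector control cells with DMSO; inhibition shows as a rise in luminescence from relieved DAX1 repression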
Target sequence (P51843 207-470 limits assumed): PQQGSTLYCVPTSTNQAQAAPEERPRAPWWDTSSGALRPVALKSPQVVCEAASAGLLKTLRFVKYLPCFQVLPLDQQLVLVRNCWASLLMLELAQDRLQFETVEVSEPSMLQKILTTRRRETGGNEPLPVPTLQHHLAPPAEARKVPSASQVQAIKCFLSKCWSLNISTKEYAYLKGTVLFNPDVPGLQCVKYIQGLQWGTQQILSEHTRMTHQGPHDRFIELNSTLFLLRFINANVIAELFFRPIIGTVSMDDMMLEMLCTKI
DAX1 inh-2: blocks DAX1 repression of SF-1 activated StAR promoter | HEK293T StAR-luciferase reporter, SF-1/DAX-1 repression relief | inhibition, % at 6.8 µM | 370,000 compounds, 1.1% hits | AID 652010;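 active = inhibition above the mean over all tested compounds plus 3 SD, cut at about 3.6% in these data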;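 also: 0% = DAX-1 cells with DMSO and 100% = cells lacking DAX-1 with DMSO; higher inhibition means more luminescence from relief of DAX-1 repression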
ssDAF12 agonist: S. stercoralis DAF-12 activation, primary screen. HEK293 ssDAF-12/GRIP1 lit1-tk-luc reporter, luminescence; % of 3 µM dafachronic acid response. activation, % at 6.8 µM. 370,000 compounds, 1% hits;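 active = activation above the mean over all tested compounds plus 3 SD, cut at about 0.9% in these data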;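 also: 0% = DMSO-only wells and 100% = 3 µM delta7-dafachronic acid wells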
hcDAF-12 act: activators of H. contortus DAF-12 nuclear receptor. HEK293 hcDAF-12 lit1-tk-luc reporter, luminescence; 0% DMSO, 100% Δ7-dafachronic acid. 370,000 compounds, 1.4% hits. activation, % at 6.8 µM;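 active = activation above the mean of all tested compounds plus 3 SD, cut at about 5.5% in these data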;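 also: 100% = response to 3 µM Δ7-dafachronic acid high control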
SMARCA2 act conf: confirmation of SMARCA2 (BRM) function activators; activation, % at 9.1 µM; MG213 cells, MMTV-luciferase with dexamethasone, luminescence, overnight; MG213 cells expressing E1A, Rb sequestered; DMSO wells 0%, reference activator 100%; shares compounds with SMARCA2 activ; 3,500 compounds, 30% hits; AID 652260;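 active = activation above its plate's cutoff, the mean activation of tested wells plus 3 SD, cut at about 7.9% in these data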
VP16 Luc act: GAL4-VP16 reporter activation counter-screen. HEK293 GAL4-VP16 pG5luc reporter, luciferase luminescence; scaled: DMSO wells 0%, SAHA wells 100%. 3,500 compounds, 41% hits. shares compounds with SMARCA2 activ. activation, % at 9.1 µM;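 active = activation above the solvent-only control well mean plus 3 SD, averaged across control plates, cut at about 5.2% in these data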
An asterisk follows results filed as active; / = no result given. A selection: hits, their analogues and other compounds. The true share with any hit is near 4.8%.

SMILES	SMARCA2 activ	hgDAF12 agonist	DAX1 inh-1	DAX1 inh-2	ssDAF12 agonist	hcDAF-12 act	SMARCA2 act conf	VP16 Luc act
Cc1cc(C)nc(Nc2nc(=O)c3ccccc3s2)n1	8.8*	3.9	1.6	0.9	-1.2	0.4	4.1	14.2*
COc1ccc(-c2cc(C(=O)NN=Cc3ccccc3F)[nH]n2)cc1	-1.7	2.8	/	-0.7	-0.8	-1.7	/	/
Cc1cc(C)nc(Sc2nc(Cl)nc(N(c3ccccc3)c3ccccc3)n2)n1	8.3*	-3.8	-0.6	0.0	0.1	0.5	9.2*	1.0
COc1ccc(COc2ccsc2C(=O)Nc2ccc(Cl)c(Cl)c2)cc1	10.7*	2.0	0.8	-0.4	-0.4	-0.1	-2.7	-1.0
NC(=S)NN=Cc1nccc2c(N)cccc12	8.3*	-6.2	-4.1	-4.5	-0.5	-0.6	-0.9	-1.3
COC(=O)Cn1c(CN2CCOCC2)nc2c1c(=O)n(C)c(=O)n2C	8.3*	-0.2	1.7	-0.3	-1.2	-1.1	1.1	-0.5
COCCCNC(=O)/C=C/c1ccc(Cl)cc1	12.4*	3.0	-0.9	0.2	-1.5	-0.8	3.0	0.9
O=C(/C=C/c1ccccc1)NNC(=O)c1cccc(Cl)c1	0.3	2.4	-0.2	-0.3	-1.4	-1.2	/	/
c1ccc(-c2nc3nc4ccccc4nc3n2Cc2ccco2)cc1	8.0*	8.5	2.2	1.4	0.2	3.8	6.8	13.6*
Cn1c(C2=C(O)CN(Cc3ccccc3)C2=N)nc2ccccc21	8.6*	-0.3	1.0	-0.3	-1.0	0.5	0.4	3.2
COc1ccc(C(=O)NC2CC2)cc1OC1CCN(Cc2cc(C)c(C)cc2C)CC1	9.1*	-3.0	-0.3	1.2	-1.1	-1.0	-1.5	1.6
Oc1cccc(Nc2ncnc3c2oc2ccccc23)c1	8.3*	8.6	1.9	1.3	-0.7	2.8	12.3*	9.1*
COC(=O)C1=C(C)N(Cc2cccc(C(F)(F)F)c2)C(=NCC2CC2)NC1c1ccccc1C(F)(F)F (configuration not stated)	0.7	-2.4	/	-0.9	-1.4	1.0	/	/
CN(C)c1cccc(/C=C2\CC3(OC(=O)c4ccco4)CCCN2C3)c1 (configuration not stated)	-3.0	-0.1	/	-1.1	-1.6	-1.2	/	/
Cn1ncc2c(Nc3ccc(O)cc3)nc(Cl)nc21	17.8*	-1.5	1.6	0.3	-0.6	-1.1	5.0	1.7
CC(C)C[C@@H]1COc2cc(N3CCCC3)ccc2S(=O)(=O)N1C	-0.5	-1.5	/	-1.0	-1.5	-0.8	/	/
CC(=O)N1CCn2c3c(c4cc(C)ccc42)CCCC31 (configuration not stated)	8.7*	5.2	-1.2	1.0	-1.7	0.1	-3.8	0.2
Cc1cc(C)cc(NC(=O)CCc2nc3sc4c(c3c(=O)[nH]2)CCCC4)c1	24.2*	9.1	1.2	2.6	-0.8	3.9	28.0*	1.1
CSc1ccccc1NC(=O)c1cc(-c2ccc3c(c2)OCO3)on1	10.4*	3.7	1.5	0.4	-0.3	1.3	5.7	1.8
Cc1ccnc(N(C(=O)c2cccs2)C(=O)c2cccs2)c1	10.6*	12.5*	2.5	2.2	0.0	2.3	8.3*	6.8*
CCN(CC)CCCNC(=O)CSc1nc2cccnc2n1C	-1.6	3.8	/	0.6	0.2	1.8	/	/
CCCC(=O)OC12CCCN(C1)/C(=C/c1cccc(Cl)c1)C2 (configuration not stated)	-3.9	-3.0	/	-0.8	-1.0	-1.8	/	/
COc1cccc2c1nc(C)c1cc(C)oc12	-0.1	6.0	0.7	0.3	-0.3	-0.3	/	/
CSCCCNC(=O)C1CCN(S(=O)(=O)c2ccc3[nH]c(=O)oc3c2)CC1	-3.0	-3.7	/	0.1	-1.7	2.7	/	/
O=S(=O)(/N=C(/NC(=S)Nc1ccccc1)c1ccccc1)c1ccc(Cl)cc1	8.8*	9.7	2.4	1.2	0.3	4.4	9.2*	6.4*
SMILES	SMARCA2 activ	hgDAF12 agonist	DAX1 inh-1	DAX1 inh-2	ssDAF12 agonist	hcDAF-12 act	SMARCA2 act conf	VP16 Luc act
CC(C)(C)c1ccc(-c2ccc3c(c2)S(=O)(=O)c2ccccc2C3=O)cc1	-0.8	4.1	0.5	0.9	-0.7	1.5	/	/
Cc1ccc(C)c(NC(=O)C(OC(=O)c2cnc(C)cn2)c2ccccc2)c1 (configuration not stated)	-4.0	1.2	-0.6	2.2	-0.4	1.1	/	/
O=[N+]([O-])c1ccc(-c2nc3ccc([N+](=O)[O-])cc3[nH]2)cc1	1.3	0.9	1.2	0.7	-0.6	-0.5	/	/
O=C(CSc1nnc(-c2ccccn2)n1Cc1ccco1)Nc1ccc(Oc2ccccc2)cc1	-5.7	-0.4	/	-0.4	-1.8	-1.4	/	/
O=C(Nc1ccc(F)cc1)C(c1ccccc1)N1CCN(c2ccncc2)CC1 (configuration not stated)	8.3*	-2.3	/	0.2	-0.8	-1.5	1.5	-0.3
COc1cccc(-c2nnc(SCc3cccnc3)o2)c1	10.1*	6.0	2.1	1.3	-1.1	1.6	6.3	6.6*
Cc1ccc(NC(=O)N2CCN(Cc3ccc4c(c3)OCO4)CC2)cc1	-1.4	-2.4	-0.9	0.9	-1.2	-0.1	/	/
COC(=O)[C@]12C[C@H](CC(=O)NCCc3ccccc3OC)C(=O)N(CCC3=CCCCC3)C1=C[C@H](COCc1ccccc1)O[C@@H]2C	-4.2	0.4	/	-1.1	-1.1	-1.7	/	/
COc1ccccc1Nc1nc(N)nc(CSC(=S)N2CCN(c3ccccc3)CC2)n1	8.7*	-2.8	2.4	-0.2	-0.5	-1.1	-6.8	-0.1
O=C(N/N=C/c1cccc2ccccc12)c1n[nH]c2c1CCCC2	-0.4	2.0	2.2	0.3	0.3	1.2	/	/
CCOc1ccccc1Nc1nc(-c2cccnc2)cs1	-0.6	3.1	0.7	-0.8	-1.2	0.0	/	/
CC(C)CCNC(=O)CN(C(=O)Cn1nnc(-c2ccccc2F)n1)c1cccc2c1CCCC2	-2.5	0.4	-0.3	-0.6	-1.6	-1.1	/	/
COc1ccc(C(=O)NNC(=O)c2ccc3ccccc3n2)cc1	14.7*	0.5	-0.2	-0.1	-1.1	-0.5	-14.2	4.1
COCCn1c(SCC(=O)Nc2cc(C)on2)nc2c([nH]c3ccccc32)c1=O	-3.1	1.5	-0.1	-0.4	-0.7	1.6	/	/
Cc1nnc(NC(=O)C2=COCCO2)s1	-0.4	2.3	-0.3	2.3	-0.9	0.9	/	/
Cc1cccc(C)c1NC(=O)[C@H]1CC(=O)O[C@@H]1c1ccccc1	-4.8	-1.1	/	-0.9	-1.1	-0.3	/	/

Screening data deposited in PubChem by The Scripps Research Institute Molecular Screening Center.
